Screening results deposited in PubChem by National Center for Advancing Translational Sciences (NCATS).
HCV inh = blocks hepatitis C virus | Huh7.5.1 HCVcc-Cre infection, luciferase reporter, 44 h | Potency, µM (top dose mostly 41.8 µM), usual class: inhibitors | 340,000 tested, 3.4% active | AID 651820
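Antiviral activity was scored by luciferase reporter output from cells infected with HCVcc-Cre (~0.5 moi) in presence of compound, 44 h infection period, cells seeded 1,000/well 4 h prior.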
HCMV antiviral = blocks human cytomegalovirus replication | 410,000 tested, 4.5% active | HFF cells, HCMV-luciferase reporter, 72 h; stronger effect = lower value | AID 1259415 | activity change, negative = inhibition, % at 57.5 µM; in the data active = activity change below about -60%; inconclusive = no clear call, values can overlap the other calls; inactive = above about -39%
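Screen run at 2 compound doses on HFFs infected with reporter HCMV, MOI 1 PFU/cell. Luciferase activity from cell lysates at 72 h post infection gave inhibition relative to buffer-only and Salinomycin wells.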
VACV Venus inh = vaccinia inhibition (Venus reporter). Vaccinia virus Venus reporter expression, fluorescence. Potency, µM (doses to about 36.5 µM), usual class: inhibitors. 330,000 tested, 0.46% active; calls by dose curve; tested in A549 cells; note: nearly all actives have a fitted effect of over 30% in size
FMDV inh = foot and mouth disease virus antiviral activity; Potency, µM (doses to about 57.9 µM), hits mostly inhibitors; FMDV antiviral cell-based qHTS; 410,000 tested, 1.2% active; AID 1159524; calls by dose curve; tested in HEK293T cells; note: read-out not given here; nearly all actives have a fitted effect of over 45% in size
Vaccinia mCherry = vaccinia inhibition (mCherry reporter); Potency, µM (doses to about 36.5 µM), hits mostly inhibitors; 310,000 tested, 0.63% active; Vaccinia virus mCherry reporter infection, fluorescence; calls by dose curve; tested in A549 cells; note: nearly all actives have a fitted effect of over 35% in size
Sm TGR block = blocks Schistosoma mansoni thioredoxin glutathione reductase; Q962Y6; purified TGR, DTNB reduction, TNB absorbance 405 nm; Potency, µM (series often up to 114 µM), hits mostly inhibitors; 360,000 tested, 3% active; note: nearly all actives have a fitted effect of over 60% in size
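TGR 20 nM + NADPH 100 uM (dispensed conc.), cpd preinc 15 min RT; start with NADPH (500 uM addition) then DTNB (15 mM addition). Kinetic TNB absorbance, 405 nm filter. Four-parameter Hill fit across titration.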
Hits are given with their value; – = inactive; ? = inconclusive; · = no result shown; ! = a repeat was not active; [ ] = remark or other dose. This is a sample that favours compounds with a hit; in the whole collection about 9.3% have one here. Unless noted, calls come from the whole dose curve; as a rule, active = well fitted curve in the direction sought with a large enough effect; inconclusive = small, poorly fitted or top-dose-only effect, or another doubt; inactive = no such curve, though single readings can be large; an effect the other way counts as inactive or inconclusive.

SMILES	HCV inh	HCMV antiviral	VACV Venus inh	FMDV inh	Vaccinia mCherry	Sm TGR block
Cc1c(C)n(CCCN(C)C)c2ncnc(Nc3ccccc3)c12	?	–	·	–	·	–
Cc1cc(-c2ccc(N=Nc3c(S(=O)(=O)O)cc4cc(S(=O)(=O)O)cc(N)c4c3O)c(C)c2)ccc1N=Nc1c(S(=O)(=O)O)cc2cc(S(=O)(=O)O)cc(N)c2c1O	?	·	·	·	·	–
Clc1ccc(CCNc2ncnc3c2c(-c2ccccc2)cn3-c2ccccc2)cc1	·	–	–	–	–	–
COc1ccc(NC2Oc3cc4c(cc3C(c3cc(OC)c(OC)c(OC)c3)C2C)OCO4)cc1 (configuration not stated)	?	-77.0	?	–	?	·
COc1ccc(NC(=S)N2CCC(Cc3ccccc3)CC2)cc1	–	–	–	–	?	–
COc1cccc(NC(=O)c2cc(-c3ccc(C)o3)nc3ccccc23)c1	?	–	–	–	–	35µM
COc1ccc(CCNC(=S)N2CCC(C(=O)c3ccc(F)cc3)CC2)cc1OC	0.501µM	?	·	?	·	–
Cc1cc(-c2ccccc2)nc(N/N=C/c2ccc([N+](=O)[O-])cc2)n1	10µM	–	–	–	–	?
O=C(NCc1ccccc1)C1=C[C@H](c2ccc(Br)cc2)C[C@H](OCc2ccc(CO)cc2)O1	–	–	–	–	–	–
COc1cccc(Cn2c(C)c(CNC3CCCCC3)c(C(=O)O)c2C)c1	·	-102	–	–	–	–
O=C(Nc1cnn(C23CC4CC(CC(C4)C2)C3)c1)c1cnn2c(C(F)(F)F)cc(-c3ccco3)nc12	11µM!	–	–	·	–	–
S=c1[nH]nc(-c2cc(-c3ccccc3)n[nH]2)n1/N=C/c1ccccc1	–	–	–[7.34 µM]	–	–[7.34 µM]	–
COc1ccc(C2=NCCNC(C(F)(F)F)=C2)cc1	–	–	–	–	–	–
CCC(CC)C1C(C#N)=C(N)Oc2c1c(=O)oc1ccccc21 (configuration not stated)	–	–	–	–	·	–
Cc1cc(C(=O)COC(=O)c2ccc3c(c2)NC(=O)CS3)c(C)n1CC1CCCO1 (configuration not stated)	?	–	–	28.2µM	–	–
Cc1cccc(-c2cc3c(N=O)c4ccccc4c-3n[nH]2)c1	11.2µM	–	–	–	–	–
COCC1CCN(Cc2c(C(=O)N3CCc4ccccc4C3)nc3ccc(Cl)cn23)C1 (configuration not stated)	–	–	·	–	·	20µM
Cc1cc(-c2onc3ccc(Cl)cc23)ccc1O	?	–	–	–	–	40µM
COc1ccc(C(=O)CCS(=O)(=O)c2ccc(C)cc2)cc1	–	?	–	–	?	1µM
COc1ccc(CCNC(=O)CCN2C(=O)COc3ccc(C)cc32)cc1OC	2.8µM	–	·	–	·	–
CC1Cc2ccccc2N1C(=O)CN1CCN(Cc2ccccc2)CC1 (configuration not stated)	–	–	·	–	·	–
COC(=O)c1cc(OC)nc2ccc(Br)cc12	11µM	–	·	–	·	–
N#CC1(c2ccccc2)CCN(C2CC(=O)N(c3cccc(F)c3)C2=O)CC1 (configuration not stated)	–	–	–	–	–	45µM
O=[N+]([O-])c1ccc(Sc2nccn2Cc2ccccc2)c([N+](=O)[O-])c1	?	–	–	28µM	–	28µM
O=C(O)c1ccc(CSc2nc3ccc(N4C(=O)C5C6C=CC(C6)C5C4=O)cc3s2)cc1 (configuration not stated)	–	–	–	–	–	–
SMILES	HCV inh	HCMV antiviral	VACV Venus inh	FMDV inh	Vaccinia mCherry	Sm TGR block
CCSc1ncc(Cl)c(C(=O)N(Cc2ccccc2)c2ccc(OC)cc2)n1	·	-75	–	?	–	–
COc1ccc(S(=O)(=O)N2c3ccccc3OCC2C)cc1 (configuration not stated)	?	-66	–	–	?	–
O=C(c1cccnc1)N1CCN(S(=O)(=O)c2ccc(F)cc2)CC1	–	–	–	–	–	–
Cc1nnc(CN(C)C(=O)CC2C(=O)NCCN2Cc2ccccc2C)o1 (configuration not stated)	–	–	·	–	·	28µM
Cc1cc(N(CN2CCCC2=O)C(=O)c2ccccc2)no1	–	–	·	–	·	–
CC(=O)N1CCc2cc(S(=O)(=O)NCCC3=CCCCC3)ccc21	?	?	?	–	–	·
O=C(Cc1ccccc1)Nc1cccc([N+](=O)[O-])c1	–	?	·	–	·	–
